Assay results reported in paper PMC3795721, “Screening for Protein-DNA Interactions by Automatable DNA-Protein Interaction ELISA”.

These sequences were tested against AT4G31550 (Arabidopsis thaliana, UniProt Q9SV15 228-325) (assay: DPI-ELISA; DPI-ELISA, streptavidin 384-well plate, 1-2 pmol biotinylated dsDNA per well, crude native E. coli extract, anti-His detection; buffer as in Brand et al. [46],; high values mean tight binding). Details: tags: C-terminal His (pET-DEST42); label: 5' biotin on forward strand; dsDNA, one strand shown.
AT4G31550, sequence (Q9SV15 228-325): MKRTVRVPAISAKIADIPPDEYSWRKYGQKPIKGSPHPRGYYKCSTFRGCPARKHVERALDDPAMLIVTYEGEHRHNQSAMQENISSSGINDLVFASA

Row | Sequence | binding signal
1 | AAAAAATTGCACCTGATACTAGGGTTAAAA | 0.655 ± 0.148 absorbance
2 | AAAAAATGCCCATGTGCACCCGTACGAAAA | 0.56 ± 0.0849 absorbance
3 | AAAAAATCTTACCCCTCCGCTTCTATAAAA | 0.72 ± 0.255 absorbance
4 | AAAAAATAGCGACTTCGACTCTCAGTAAAA | 0.76 ± 0.0707 absorbance
5 | AAAAAAATCAGCCTGACTCTGGGCGTAAAA | 0.71 ± 0.141 absorbance
6 | AAAAAAGCTTCTCATGTTGTCTTAGGAAAA | 0.695 ± 0.177 absorbance
7 | AAAAAAGTAGGTGCTGATGCTGGCCGAAAA | 0.59 ± 0.0141 absorbance
8 | AAAAAAATCCCACTTCATTCTAAAAA | 0.6 ± 0.0707 absorbance
9 | AAAAAAAAATTTCGAGCCTCGGCGTAAAAA | 0.49 ± 0.0849 absorbance
10 | AAAAAAACATCCACACCCGCGGCGCGAAAA | 0.56 ± 0.141 absorbance
11 | AAAAAATGCTATCCGTGTCTATGCCAAAAA | 0.54 ± 0.0707 absorbance
12 | AAAAAATGCAACGCTCCTTTCCCGCTAAAA | 0.535 ± 0.106 absorbance
13 | AAAAAAATCATCCTATTGTTGCTGTCAAAA | 0.665 ± 0.12 absorbance
14 | AAAAAAAAATGCTAGCGCGTACGTAAAAAA | 0.69 ± 0.17 absorbance
